# This is a sample that favours compounds with a hit; in the whole collection about 21% have one here.
# Shiga toxin inh: blocks Shiga toxin action in Vero cells; Vero cells, Shiga toxin protein synthesis inhibition reporter; inhibition, % at 38.7 µM; actives 9.2% (n = 290,000); in the data active = inhibition mostly above about 28%, no sharp cut-off; inactive = mostly below about 43%; also: 0% is about no effect
# Pf growth 96h: P. falciparum growth inhibition at 96 hour, primary screen for plastid delayed-death inhibitors | Potency, µM (doses to about 28.7 µM), for inactives: at the highest dose activity change, negative = inhibition, hits mostly inhibitors | AID 504834 | P. falciparum luciferase reporter growth, 96 h | actives 6.9% (n = 320,000); active = well fitted inhibition curve with a large enough effect; inconclusive = small, poorly fitted or top-dose-only effect, or another doubt; inactive = no such curve, though single readings can be large or run the other way; also: potency is read from the fitted curve at half-maximal effect; % is scaled to controls: 0 for no effect and ±100 for the full control effect
#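 Cell-based qHTS: luciferase-tagged P. falciparum in erythrocytes (2% hematocrit, 0.05% parasitemia final) incubated with compounds for 96 hours, 37 C, 5% CO2; luciferase detection reagent then added and luminescence measured.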
# CHX counter: affects cycloheximide protein synthesis inhibition readout, counter-screen; max response, %; cell reporter, cycloheximide protein synthesis inhibition counterscreen; actives 12% (n = 300,000); AID 2314; in the data active = max response mostly above about 13%, no sharp cut-off; inactive = mostly below about 14%; also: read at 38.3 µM for the half of the compounds with a filed dose; 0% is about no effect
# SARS PLpro yeast: SARS-CoV PLP inhibition in yeast. actives 0.19% (n = 330,000). S. cerevisiae expressing SARS-CoV PLpro, growth rescue. Potency, µM (titrated, usually from 32.9 µM), for inactives: top-dose activity, positive = growth rescue, hits mostly activators. AID 485353; also: potency is read from the fitted curve at half-maximal effect; 0% is about no effect; nearly all actives have a fitted effect of over 55% in size
# NS1 function inh: influenza NS1 inhibition | Potency, µM (top dose mostly 46.1 µM), inactives show at the highest dose activity, positive = more growth | actives 0.4% (n = 270,000) | AID 2326; also: potency is read from the fitted curve at half-maximal effect; actives are rising curves; nearly all actives have a fitted effect of over 50% in size
#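 S. cerevisiae expressing influenza A NS1, grown in glucose, washed, then diluted 1:100 into pH 6.0 -URA galactose medium with 23 nl compound. Growth recovery read as OD600; NS1-free strain serves as control.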
# Pf growth 48h: P. falciparum growth inhibition at 48 hours (one generation); AID 504832; P. falciparum luciferase growth in erythrocytes, 48 h; actives 5.9% (n = 310,000); Potency, µM (highest dose often 28.7 µM), inactives show at the highest dose activity change, negative = inhibition, hits mostly inhibitors; active = well fitted inhibition curve with a large enough effect; inconclusive = small, poorly fitted or top-dose-only effect, or another doubt; inactive = no such curve, though single readings can be large or run the other way; also: potency is read from the fitted curve at half-maximal effect; % is scaled to controls: 0 for no effect and ±100 for the full control effect
#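 First compound was added to culture medium, then infected red cells at 0.1% parasitemia and 2% hematocrit (final). After incubation at 37 C under 5% CO2, luciferase detection reagent was dispensed and light output recorded.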
# Active calls of the source: *; i = inactive; u = inconclusive; x = no result given; + = active, no number. Unless noted, calls follow the shape of the full dose curve.
SMILES,Shiga toxin inh,Pf growth 96h,CHX counter,SARS PLpro yeast,NS1 function inh,Pf growth 48h
CCCn1c(=N)n(CC(O)COc2ccc(C)cc2)c2ccccc21 (stereo unspecified),-7,5.2µM*,-4,0%,-1%,2.1µM*
CCOC(=O)c1cc(CC)sc1NC(=O)Cc1ccsc1,-3,3.3µM*,-1,-1%,-52%,22%
CC(C)(C)c1ccc(-c2n[nH]c(=S)n2-c2ccccc2)cc1,-13,2.9µM*,1,-4%,16%,310%
C/C(=N\NC(=S)NCc1ccccc1)c1ccc(C(C)(C)C)cc1,-7,u,12*,u,8%,9.3µM*
O=S1(=O)[C@H]2C[C@@H]3C=C[C@@]2(CN1Cc1cccc(C(F)(F)F)c1)O3,14,45%,12*,1%,-6%,22%
CC(=O)C(Cc1ccccc1)NC(=O)CN1CCN(Cc2ccccc2)CC1 (stereo unspecified),-1,-12%,7,0%,x,i
CCc1ccc(C(=O)COc2ccc(NC(C)=O)cc2)cc1,117,-26%,18,5%,-10%,x
CCOc1cc(/C=N/NC(=O)C(OC)c2ccccc2)ccc1O (stereo unspecified),-6,63%,-2,u,-18%,-10%
Cc1c(C(=O)N2CC(C)OC(C)C2)[nH]c2ccc(Br)cc12 (stereo unspecified),-4,13µM*,-2,-3%,-5%,u
CCOC(=O)c1c(-c2ccccc2)oc2ccc(O)c(CN3CCN(C)CC3)c12,-6,3.3µM*,-3,-2%,-5%,3.7µM*
C#CCSC1=C(C#N)C(c2cccs2)C(C(=O)OCC)=C(C)N1 (stereo unspecified),35,3%,24*,-8%,4%,10µM*
O=C(O)C1C2C=CC(C2)C1C(=O)NCCc1ccccc1 (stereo unspecified),30*,77%,12,-2%,7%,38%
CC(=O)Nc1nc2ccccc2n1CCOc1ccccc1,3,38%,1,5%,-11%,u
CCN(CC)C(=O)CSc1nc2ccc(NC(=O)CSc3nccn3C)cc2s1,32,u,14*,-8%,u,8.3µM*
COc1ccc(S(=O)(=O)Nc2ncccc2C)c2ccccc12,x,27%,-1,12%,7%,22%
CCCCSc1nc2sc3c(c2c(=O)n1-c1ccccc1)CCN(C)C3,-9,4.1µM*,-2,-1%,0%,5.2µM*
Cc1ccc2c(CC(=O)NCc3ccco3)coc2c1C,33*,14%,23*,-18%,-15%,-9%
O=C(CSc1nnc(NC(=O)c2ccc3c(c2)OCO3)s1)NCc1ccco1,35,452%,23*,0%,4%,340%
O=C(COC(=O)CNC(=O)c1cccs1)Nc1ccc(C(F)(F)F)cc1[N+](=O)[O-],x,27%,x,1%,x,u
N#Cc1nc(-c2ccccc2F)oc1NCCN1CCOCC1,1,9.3µM*,-3,4%,-8%,x
O=C(COC(=O)c1cccc(S(=O)(=O)N2CCOCC2)c1)NCCc1ccccc1,23,2%,-2,-12%,1%,7%
CCCC[C@@H]1CCCO[C@@](C(=O)NCCOC)(C(F)(F)F)C1,-11,x,-6,x,x,x
Cc1ccc(Cn2c(=N)c(C(=O)NCCN3CCOCC3)cc3c(=O)n4ccccc4nc32)cc1,-1,u,-2,-7%,-2%,u
O=C(Nc1ccc2nc(-c3cccnc3)[nH]c2c1)c1ccccc1F,28,61%,15*,0%,12%,u
O=C(CCC1COc2ccccc2O1)Nc1ccc(Cl)cn1 (stereo unspecified),31*,8%,14*,-14%,-11%,15%
SMILES,Shiga toxin inh,Pf growth 96h,CHX counter,SARS PLpro yeast,NS1 function inh,Pf growth 48h
COc1cccc(C(=O)NC2=NCCS2)c1OC,63*,u,31*,1%,-9%,93%
O=C(NCc1cccnc1)Nc1ccccc1,5,-18%,5,0%,1%,18%
COc1ccc(N2CCN(C(CNC(=O)OCc3ccccc3)c3ccco3)CC2)cc1 (stereo unspecified),0,u,10,-2%,-36%,-24%
CCOC(=O)c1ccc(NCc2cccnc2)cc1,45,11%,15*,-4%,-28%,56%
CCN1CCN(C(=O)C(NS(=O)(=O)c2ccc3nc(C)sc3c2)C(C)C)CC1 (stereo unspecified),-6,9.3µM*,-3,-2%,3%,x
CN(C)CCNC(=O)C(=O)NCC1OCCCN1S(=O)(=O)c1cccs1 (stereo unspecified),16,-2%,1,14%,-12%,-2%
Cn1c(C=O)c(C#Cc2ccccc2)c2ccccc21,x,u,x,-1%,x,12µM*
COc1ccccc1OC(C)C(=O)Nc1ccc(S(=O)(=O)N2CCN(C)CC2)cc1 (stereo unspecified),-6,-23%,-4,-1%,3%,-13%
c1ccc(OCCn2cnc3ccccc32)cc1,18,-23%,29*,-6%,-6%,3%
CCOC(=O)N1CCC(=NNC(=O)c2ccccc2F)CC1,25*,43%,49*,4%,-3%,20%
CCOC(=O)c1ccc(S(=O)(=O)N2CCN(C(=O)c3cc4ccccc4o3)CC2)cc1,x,u,x,-2%,x,9.3µM*
CN1CCN(C(=O)c2cccc(NS(=O)(=O)c3ccc(Br)cc3)c2)CC1,x,2%,x,-7%,x,-10%
COc1ccccc1NC(=O)Nc1ccccc1C(N)=O,19,37%,19,1%,-2%,35%
CC(C)C[C@@H](CSc1ccccc1)N1CCN(CC(C)C)CCC1=O,47*,u,35*,-3%,-17%,u
N#Cc1nc(-c2ccccc2Cl)oc1N1CCOCC1,18,x,17*,-6%,2%,-16%
CCS(=O)(=O)N1Cc2ccccc2CC1C(=O)Nc1nc2ccccc2s1 (stereo unspecified),+,122%,43*,3%,20%,118%
O=c1[nH]c2cc3c(cc2cc1CN(Cc1ccco1)C(=S)NCC1CCCO1)OCCO3 (stereo unspecified),2,u,-5,0%,2%,-6%
CC(=O)N1CCN(c2ccccc2NC(=O)c2cc(Br)ccc2Cl)CC1,-12,x,-2,u,5%,u
CC(C)(C)c1csc(NC(=O)CS(=O)(=O)c2ccccc2)n1,127*,1%,39*,-1%,-9%,22%
Cc1cc(C)c(Cn2cnc(-c3ccc([N+](=O)[O-])cc3)c2)c(C)c1,12,u,-1,5%,-3%,u
COc1cccc(NC(=O)c2cccc(C(=O)Nc3cccc(OC)c3)c2)c1,1,-26%,7,0%,-3%,70%
O=C(Cc1ccc(Br)cc1)N1CCN(c2ccc(F)cc2)CC1,-8,8%,-4,0%,-108%,x
Cc1ccc(-c2ccc(=O)n(CCC(=O)N3CCC4(CC3)OCCO4)n2)cc1,138*,u,46*,-2%,x,30%
COc1cc(C(=O)Nc2ccc3c(c2)ncn3C)cc(OC)c1OC,x,-17%,9,0%,20%,u
O=C(CN1CCN(S(=O)(=O)c2ccc(F)cc2)CC1)Nc1ccc(F)cc1F,37*,u,60*,-2%,-13%,14%
